Most compounds without a hit are left out; they make up all but 22% or so of the library.
Cycloheximide cs = affects cycloheximide protein synthesis inhibition readout, counter-screen; cell reporter, cycloheximide protein synthesis inhibition counterscreen; max response, %; 300,000 tested, 12% active; AID 2314; in the data active = max response mostly above about 13%, no sharp cut-off; inactive = mostly below about 14%; note: read at 38.3 µM for the half of the compounds with a filed dose; 0% is about no effect
Pf growth 48h = inhibits P. falciparum growth in the first generation, 48 h | Potency, µM (highest dose often 28.7 µM), without a hit: top-dose activity change, negative = inhibition, most hits filed as inhibitors | AID 504832 | 310,000 tested, 5.9% active | P. falciparum luciferase growth in erythrocytes, 48 h; note: potency is the fitted concentration of half-maximal effect; % is set by controls: 0 for no effect and ±100 for the full control effect
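Read-out is firefly luciferase luminescence from an integrated reporter in P. falciparum, so falling signal marks reduced parasite growth. Infected erythrocytes were at 2% hematocrit and 0.1% parasitemia (final) in Albumax-supplemented RPMI 1640.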
Pf growth 96h = P. falciparum growth inhibition at 96 hours. 320,000 tested, 6.9% active. Potency, µM (series often up to 28.7 µM), for inactives: at the top dose activity change, negative = inhibition, actives largely listed as inhibitors. P. falciparum luciferase reporter growth, 96 h. AID 504834; note: potency is the fitted concentration of half-maximal effect; % is set by controls: 0 for no effect and ±100 for the full control effect
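96 h incubation, 37 C, 5% CO2, of luciferase-reporter P. falciparum-infected RBCs (2% hematocrit, 0.05% parasitemia final) with test compounds; endpoint luminescence.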
LmPK inhibitor = inhibitors of Leishmania mexicana pyruvate kinase | Q27686 | AID 1721 | purified LmPK, Kinase-Glo ATP luminescence, 1 h | 290,000 tested, 0.37% active | Potency, µM (top dose mostly 57.5 µM), inactives show top-dose activity change, negative = inhibition, most hits filed as inhibitors; note: potency is the fitted concentration of half-maximal effect; % is set by controls: 0 for no effect and ±100 for the full control effect
Target sequence (Q27686 whole entry, looked up): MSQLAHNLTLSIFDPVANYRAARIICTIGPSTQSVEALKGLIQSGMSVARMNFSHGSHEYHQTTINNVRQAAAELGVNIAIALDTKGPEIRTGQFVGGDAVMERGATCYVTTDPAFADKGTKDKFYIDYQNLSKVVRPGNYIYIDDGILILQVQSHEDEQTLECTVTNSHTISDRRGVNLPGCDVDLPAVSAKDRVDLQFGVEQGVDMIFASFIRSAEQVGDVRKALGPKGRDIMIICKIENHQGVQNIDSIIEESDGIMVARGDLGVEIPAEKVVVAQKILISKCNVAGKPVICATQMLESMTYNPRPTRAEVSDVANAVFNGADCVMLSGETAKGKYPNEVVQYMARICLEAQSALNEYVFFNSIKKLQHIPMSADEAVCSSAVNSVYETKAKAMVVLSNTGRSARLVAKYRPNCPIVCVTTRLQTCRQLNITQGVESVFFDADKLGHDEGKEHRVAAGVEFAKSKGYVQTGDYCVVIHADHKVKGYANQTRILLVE
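Screened at intermediate enzyme activity to detect both inhibitors and activators: LmPK at 0.1 nM, with a 0.5 nM enzyme column as activation reference. PEP 0.5 mM, ADP 0.1 mM; ATP detected by luminescence after 1 h.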
Shiga inhibitor = blocks Shiga toxin action in Vero cells; Vero cells, Shiga toxin protein synthesis inhibition reporter; inhibition, % at 38.7 µM; 290,000 tested, 9.2% active; AID 2315; in the data active = inhibition mostly above about 28%, no sharp cut-off; inactive = mostly below about 43%; note: 0% is about no effect
Starred values were filed as active, the others as inactive; i = inactive; ? = inconclusive; · = no result given; + = active, no number; [ ] = dose if it differs, or a comment. Unless noted, calls come from the whole dose curve; as a rule, active = well fitted inhibition curve with a large enough effect; inconclusive = small, poorly fitted or top-dose-only effect, or another doubt; inactive = no such curve, though single readings can be large or run the other way.

SMILES	Cycloheximide cs	Pf growth 48h	Pf growth 96h	LmPK inhibitor	Shiga inhibitor
O=C(C1CCC1)N1CCCc2cc(S(=O)(=O)N3CCN(c4ccccc4)CC3)ccc21	-2.6	-14.4%	6.7%	2.4%	-14.3
O=c1c(Cl)c(N2CCC3(CC2)OCCO3)cnn1C12CC3CC(CC(C3)C1)C2	-4.4	?	?	5.4%	3.9
CC(=O)Nc1c(C)nn(-c2ccc(C)c(C)c2)c1C	3.1	33.7%	7.9%	-2.7%	-9.4
O=Cc1cn(-c2ccc(F)cc2)c2ccccc12	1.8	7.1%	-16.9%	-0.8%	19.8
COC(=O)c1sccc1NC(=O)COc1ccccc1Cl	33.1*	46.0%	?	-16.9%	+
COc1ccc(NC2CCCN(C(=O)CCOc3ccccc3)C2)cc1 (centres undefined)	-2.1	-6.1%	?	0.9%	-3.0
CSc1nc2ccccc2n1CC(=O)Nc1c(C)n(C)n(-c2ccccc2)c1=O	0.7	13.3%	10.4µM*	0.5%	-5.9
O=C(O)c1cccnc1SCc1cccc(Br)c1	13.3	1.65µM*	-7.9%	6.2%	-6.6
Cc1cc(=O)oc2cc(Oc3ccc([N+](=O)[O-])cc3[N+](=O)[O-])ccc12	-1.9	6.8%	?	1.2%	-4.3
CCCCN(CC)CCCNC(=O)c1cc2c(=O)[nH]c3ccccc3c2s1	-3.7	?	?	9.3%	-4.7
CCOC(OCC)c1cn(Cc2ccc3c(c2)C(=O)c2ccccc2C3=O)nn1	10.7	-11.5%	?	0.5%	11.9
NC(=S)N/N=C/c1ccccc1OCc1cccc(Cl)c1	-2.5	13.1µM*	9.28µM*	-0.6%	15.6
CCn1c(COc2ccccc2C(N)=O)nc2ccccc21	-2.9	-2.1%	·	-5.0%	3.9
CCOc1cc(C(=O)Nc2ccc(S(=O)(=O)NC3=NCCCCC3)cc2)cc(Br)c1OC	·	-19.6%	?	·	·
COc1ccc(CN2CCN(Cc3ccc(Br)cc3)CC2)c(OC)c1OC	7.1	0.0%	39.2%	1.7%	-3.4
COCCCNC(=S)NNC(=O)c1csc2ccccc12	-2.9	41.5%	4.9%	2.0%	-9.5
COc1ccc(-c2csc(NC(=O)CSCc3c(C)noc3C)n2)c(OC)c1	·	?	10.4µM*	·	·
O=C1C2C3CCC(C3)C2C(=O)N1Cc1ccccc1 (centres undefined)	4.8	17.6%	?	-0.3%	-37.9
O=C(COC(=O)C12CC3CC(CC(Cl)(C3)C1)C2)NCc1ccco1	-4.1	·	·	·	-9.1
CN1c2ccccc2-c2nc3ccccc3n2C1c1ccccn1 (centres undefined)	20.8	9.28µM*	·	0.3%	23.9
Fc1ccccc1Nc1nc2ccccc2n2nnnc12	40.5*	·	-0.6%	5.0%	52.5
C/C(=N\n1nnnc1Nc1ccccc1)c1ccc(N)cc1	26.2*	15.6%	172.1%	-4.5%	32.7
Oc1cc(Br)ccc1C=Nc1ccc(N2CCCCC2)cc1	10.4	8.28µM*	8.28µM*	-11.1%	34.5
CS(=O)(=O)c1ccc2nc(NC(=O)c3ccccc3Br)sc2c1	37.3*	102.0%	168.3%	-5.1%	70.2*
Cc1ccccc1Cn1nc(C)c(NC(=O)c2cc(-c3ccco3)on2)c1C	-1.5	?	11.3%	0.1%	22.0
SMILES	Cycloheximide cs	Pf growth 48h	Pf growth 96h	LmPK inhibitor	Shiga inhibitor
Cc1nn2cc(-c3ncc(C(F)(F)F)cc3Cl)cnc2c1Br	20.1	i	i	-2.5%	57.4*
O=C(Nc1cccc(-c2cccc(F)c2)c1)C1CCN(Cc2ccc(CO)o2)CC1	3.5	-5.6%	-10.1%	-0.3%	-11.7
N#Cc1cn(CCOc2ccccc2F)c2ccccc12	17.6*	2.94µM*	·	-0.4%	65.3
O=C(CSC1=NC2(CCCCC2)N=C1c1ccccc1)Nc1ccc2c(c1)OCCO2	7.0	10.4µM*	?	11.3%	18.8
COc1ccc2c(c1)C(C)=CC(C)(C)N2S(=O)(=O)c1ccc(Br)cc1	-3.2	9.28µM*	-11.5%	9.2%	14.9
CCOC(=O)c1ccccc1NC(=O)Cn1c(=O)n(Cc2ccccc2)c(=O)c2c(C)c(C)sc21	-3.3	0.2%	?	-1.3%	-13.7
Cc1ccc(-c2ccc(/C=C3\SC(N4CCOCC4)=NC3=O)o2)cc1	7.4	?	6.2%	0.9%[11.5 µM]	21.8
O=C(NCc1nc2ccccc2[nH]1)C1=C[C@H](c2ccc3c(c2)OCO3)C[C@H](OCc2ccc(CO)cc2)O1	10.4	-6.3%	-22.8%	11.9%	7.9
N[C@@H](COC(c1cccc(F)c1)c1ccccc1OCc1ccccc1)C(=O)O (some centres undefined)	-8.1	·	·	·	-5.8
CCOc1nc(-c2ccc(C)cc2)ccc1-c1noc(-c2cccnc2)n1	-2.0	8.3%	6.6%	-3.0%	-4.2
Cc1ccc2c(CN3CCCCC3)cc(=O)oc2c1C	36.1*	?	?	-1.4%	83.0
Cc1ccc(Nc2nc(Cl)nc(NC(C)(C)C)n2)cc1	54.1*	41.3%	185.8%	4.9%	60.2*
O=C1CCOc2cc(OCc3ccccc3)ccc21	33.1*	i	i	?	49.6*
O=C1/C(=C/c2ccccc2Cl)SC(=S)N1CCCC(=O)N(CCO)c1ccccc1	-3.6	?	-27.0%	3.4%	-12.6
O=C(O)C1CCCCC1C(=O)NCCc1ccc(F)cc1 (centres undefined)	-2.5	21.3%	9.28µM*	2.8%	-4.2
Cc1ccn2c(NC(=O)c3ccccc3)c(-c3ccccc3)nc2c1	1.5	6.4%	-23.7%	3.2%	18.0
Cc1nn(CC(=O)NCCCN2CCC(Cc3ccccc3)CC2)c(=O)c2cc(-c3ccccc3)nn12	8.8	?	4.15µM*	2.7%	-3.6
O=C(Nc1cc(Cl)ccc1O)c1snnc1-c1ccccc1	-2.1	?	11.7µM*	1.4%	-8.0
CN(C)C(=O)c1cc(C(=O)c2ccc(C(F)(F)F)cc2)c[nH]1	15.6*	·	153.4%	5.5%	21.1
C=CCc1cc2c(oc(=O)c3ccccc32)c(C)c1O	0.7	-12.9%	14.7µM*	6.8%	13.4
CCOC(=O)c1cc(C(C)(C)C)oc1CNC(=O)c1c(C)oc2c1CCCC2	22.8	14.7µM*	?	3.9%	73.1*
O=C(N/N=C/c1ccc2cccc(OCc3ccccc3)c2n1)c1ccc(Br)cc1	18.0*	-21.6%	-1.4%	0.7%	38.0
CCc1ccc(CNC(=O)c2ccc(OC3CCN(C(=O)COC)CC3)cc2)nc1	21.4	-13.5%	0.1%	-0.8%	14.1
